# From article PMC7862700, “An all-to-all approach to the identification of sequence-specific readers for epigenetic DNA modifications on cytosine”
# How the values were obtained:
# Test in all cases: DAPPL (digital affinity profiling via proximity ligation, sequencing); 10 mM Tris-HCl pH 7.5, 50 mM NaCl, 1 mM DTT, 4% glycerol, room temperature, 30 min; GST-TFs on glutathione beads, 16-mer random dsDNA library, 0.1% formaldehyde crosslink after washing; high values mean tight binding
# Conditions in all cases: protein: recombinant; tags: N-terminal GST; dsDNA, one strand shown
# FLI1 = molecular target: T1, FLI1 (Homo sapiens, UniProt Q01543 1-452)
# T1 sequence: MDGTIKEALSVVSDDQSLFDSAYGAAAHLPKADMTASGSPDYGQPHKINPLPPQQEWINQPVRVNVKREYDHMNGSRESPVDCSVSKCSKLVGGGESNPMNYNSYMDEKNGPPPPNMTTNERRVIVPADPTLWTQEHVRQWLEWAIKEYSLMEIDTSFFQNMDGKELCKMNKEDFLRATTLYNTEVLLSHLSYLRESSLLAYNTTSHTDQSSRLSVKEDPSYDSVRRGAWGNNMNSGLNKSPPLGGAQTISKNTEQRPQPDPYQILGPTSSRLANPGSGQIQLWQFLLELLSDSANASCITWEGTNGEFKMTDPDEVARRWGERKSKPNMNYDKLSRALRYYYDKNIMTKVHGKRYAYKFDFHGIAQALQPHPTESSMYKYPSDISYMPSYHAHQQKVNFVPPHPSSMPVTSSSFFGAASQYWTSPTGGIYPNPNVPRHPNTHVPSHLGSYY
# Outline: (§1)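 The binding signal reported is, for every hexamer, its read frequency for a factor over its read frequency for the tag-only sample. Reads came from pools of yeast-expressed, GST-fused human transcription factors on glutathione beads, barcoded with DNA and mixed with that sample, which were incubated with 200 nmole of a random double-stranded 16-mer DNA library in Tris/NaCl/DTT/glycerol buffer at room temperature for 30 min. After washing, the pools were crosslinked with 0.1% formaldehyde, proximity-ligated with BsaI/T4 ligase for 1 h at 37 °C, PCR-amplified and sequenced on an Illumina NextSeq500.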
# ELK1 = molecular target: T2, ELK1 (Homo sapiens, UniProt P19419 1-428)
# T2 sequence: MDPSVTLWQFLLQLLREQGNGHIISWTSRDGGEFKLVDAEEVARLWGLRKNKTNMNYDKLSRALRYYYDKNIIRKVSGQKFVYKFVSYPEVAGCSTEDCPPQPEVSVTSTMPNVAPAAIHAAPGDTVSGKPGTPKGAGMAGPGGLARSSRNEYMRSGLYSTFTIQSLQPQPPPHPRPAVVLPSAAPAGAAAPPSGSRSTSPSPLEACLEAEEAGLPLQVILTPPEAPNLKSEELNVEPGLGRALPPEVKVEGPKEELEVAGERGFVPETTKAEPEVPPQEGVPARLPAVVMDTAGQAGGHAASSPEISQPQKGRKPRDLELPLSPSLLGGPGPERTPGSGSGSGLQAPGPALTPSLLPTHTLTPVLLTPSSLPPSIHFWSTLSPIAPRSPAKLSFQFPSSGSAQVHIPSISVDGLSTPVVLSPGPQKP
# Outline: as §1
# GABPA = molecular target: T3, GABPA (Homo sapiens, UniProt Q06546 1-454)
# T3 sequence: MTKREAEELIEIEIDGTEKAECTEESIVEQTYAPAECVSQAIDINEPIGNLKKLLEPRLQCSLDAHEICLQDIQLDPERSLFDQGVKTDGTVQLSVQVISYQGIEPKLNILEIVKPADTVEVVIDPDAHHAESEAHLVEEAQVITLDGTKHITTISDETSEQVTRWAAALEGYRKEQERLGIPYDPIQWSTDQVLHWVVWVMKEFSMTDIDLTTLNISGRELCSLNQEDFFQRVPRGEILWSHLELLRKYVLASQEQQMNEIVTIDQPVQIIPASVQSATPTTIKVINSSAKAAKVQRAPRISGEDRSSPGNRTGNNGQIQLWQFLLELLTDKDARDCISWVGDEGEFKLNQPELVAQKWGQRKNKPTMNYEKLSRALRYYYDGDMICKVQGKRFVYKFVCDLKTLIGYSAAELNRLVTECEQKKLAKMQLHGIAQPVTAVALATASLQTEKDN
# Outline: as §1
# ERG = molecular target: T4, ERG (Homo sapiens, UniProt P11308 1-479)
# T4 sequence: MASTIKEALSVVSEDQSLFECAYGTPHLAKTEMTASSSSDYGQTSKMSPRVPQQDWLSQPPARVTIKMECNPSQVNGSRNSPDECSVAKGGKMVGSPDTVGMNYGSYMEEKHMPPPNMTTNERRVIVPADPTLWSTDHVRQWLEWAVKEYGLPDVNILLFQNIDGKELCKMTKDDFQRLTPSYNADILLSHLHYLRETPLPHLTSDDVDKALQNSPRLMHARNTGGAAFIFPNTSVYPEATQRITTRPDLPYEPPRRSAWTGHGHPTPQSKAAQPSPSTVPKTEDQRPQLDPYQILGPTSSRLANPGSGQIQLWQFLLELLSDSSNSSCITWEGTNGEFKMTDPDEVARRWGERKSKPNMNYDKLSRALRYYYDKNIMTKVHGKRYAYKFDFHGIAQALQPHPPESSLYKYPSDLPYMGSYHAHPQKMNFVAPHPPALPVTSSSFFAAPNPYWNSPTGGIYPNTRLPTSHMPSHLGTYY
# Outline: as §1
# ELF1 = ELF1 (Homo sapiens, UniProt P32519 1-619)
# Outline: as §1
# EHF = molecular target: T5, EHF (Homo sapiens, UniProt Q9NZC4 1-300)
# T5 sequence: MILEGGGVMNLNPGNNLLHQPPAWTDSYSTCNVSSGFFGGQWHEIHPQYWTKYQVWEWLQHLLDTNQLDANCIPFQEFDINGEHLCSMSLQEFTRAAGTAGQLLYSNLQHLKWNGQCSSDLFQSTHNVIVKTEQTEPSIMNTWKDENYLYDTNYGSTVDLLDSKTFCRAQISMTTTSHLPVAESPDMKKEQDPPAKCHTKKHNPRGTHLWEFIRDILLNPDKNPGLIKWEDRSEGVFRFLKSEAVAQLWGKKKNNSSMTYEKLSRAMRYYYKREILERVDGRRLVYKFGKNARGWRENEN
# Outline: as §1
# SPI1 = SPI1 (Homo sapiens, UniProt P17947 1-270)
# Outline: as §1
# SPIB = SPIB (Homo sapiens, UniProt Q01892 1-262)
# Outline: as §1
# ELK3 = molecular target: T6, ELK3 (Homo sapiens, UniProt P41970 1-407)
# T6 sequence: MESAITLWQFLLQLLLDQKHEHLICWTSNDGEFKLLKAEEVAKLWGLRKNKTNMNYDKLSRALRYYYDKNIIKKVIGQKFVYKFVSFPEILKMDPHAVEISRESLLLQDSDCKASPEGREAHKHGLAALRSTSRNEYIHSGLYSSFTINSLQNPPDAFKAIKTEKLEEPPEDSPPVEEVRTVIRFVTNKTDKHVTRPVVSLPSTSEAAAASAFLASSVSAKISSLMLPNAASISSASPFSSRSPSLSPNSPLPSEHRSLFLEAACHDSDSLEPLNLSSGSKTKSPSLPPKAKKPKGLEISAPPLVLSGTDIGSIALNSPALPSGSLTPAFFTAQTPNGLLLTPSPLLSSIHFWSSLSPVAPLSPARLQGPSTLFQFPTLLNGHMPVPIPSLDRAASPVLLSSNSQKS
# Outline: as §1
# SPIB, sequence (Q01892 whole entry): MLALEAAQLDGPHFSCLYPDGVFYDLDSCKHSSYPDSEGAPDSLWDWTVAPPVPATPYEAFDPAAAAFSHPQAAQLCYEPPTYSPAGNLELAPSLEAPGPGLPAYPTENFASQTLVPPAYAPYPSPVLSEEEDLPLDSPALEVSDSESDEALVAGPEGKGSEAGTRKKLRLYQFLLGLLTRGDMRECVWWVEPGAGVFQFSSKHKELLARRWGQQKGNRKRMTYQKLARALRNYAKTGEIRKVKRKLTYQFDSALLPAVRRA
# ELF1, sequence (P32519 whole entry): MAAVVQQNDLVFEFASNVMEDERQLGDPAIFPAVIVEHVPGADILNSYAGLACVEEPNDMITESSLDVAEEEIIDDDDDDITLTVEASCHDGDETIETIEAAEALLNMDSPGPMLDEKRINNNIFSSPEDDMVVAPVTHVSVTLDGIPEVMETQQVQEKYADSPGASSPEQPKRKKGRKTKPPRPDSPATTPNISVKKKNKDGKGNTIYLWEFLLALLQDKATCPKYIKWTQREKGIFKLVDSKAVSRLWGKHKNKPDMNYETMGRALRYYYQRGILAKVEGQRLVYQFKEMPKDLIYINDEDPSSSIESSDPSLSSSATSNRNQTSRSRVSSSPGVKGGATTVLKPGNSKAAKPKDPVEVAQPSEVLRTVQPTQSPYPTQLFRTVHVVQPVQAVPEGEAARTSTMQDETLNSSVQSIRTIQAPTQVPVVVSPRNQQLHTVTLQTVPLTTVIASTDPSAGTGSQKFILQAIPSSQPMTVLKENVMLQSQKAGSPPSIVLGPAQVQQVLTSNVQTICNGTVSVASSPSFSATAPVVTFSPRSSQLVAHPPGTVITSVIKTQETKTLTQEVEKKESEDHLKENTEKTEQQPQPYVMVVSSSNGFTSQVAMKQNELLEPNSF
Sequence,binding signal (FLI1),binding signal (ELK1),binding signal (GABPA),binding signal (ERG),binding signal (ELF1),binding signal (EHF),binding signal (SPI1),binding signal (SPIB),binding signal (ELK3)
TAAACA,"1.19 fold enrichment (6-mer frequency, TF over GST control)","1.2 fold enrichment (6-mer frequency, TF over GST control)","1.19 fold enrichment (6-mer frequency, TF over GST control)","1.21 fold enrichment (6-mer frequency, TF over GST control)","1.22 fold enrichment (6-mer frequency, TF over GST control)","1.2 fold enrichment (6-mer frequency, TF over GST control)","1.21 fold enrichment (6-mer frequency, TF over GST control)","1.16 fold enrichment (6-mer frequency, TF over GST control)","1.23 fold enrichment (6-mer frequency, TF over GST control)"
ACTCCC,"1.52 fold enrichment (6-mer frequency, TF over GST control)","1.2 fold enrichment (6-mer frequency, TF over GST control)","1.42 fold enrichment (6-mer frequency, TF over GST control)","1.45 fold enrichment (6-mer frequency, TF over GST control)","1.46 fold enrichment (6-mer frequency, TF over GST control)","1.38 fold enrichment (6-mer frequency, TF over GST control)","1.38 fold enrichment (6-mer frequency, TF over GST control)","1.42 fold enrichment (6-mer frequency, TF over GST control)","1.43 fold enrichment (6-mer frequency, TF over GST control)"
AAAGGG,"1.21 fold enrichment (6-mer frequency, TF over GST control)","1.11 fold enrichment (6-mer frequency, TF over GST control)","1.22 fold enrichment (6-mer frequency, TF over GST control)","1.12 fold enrichment (6-mer frequency, TF over GST control)","1.09 fold enrichment (6-mer frequency, TF over GST control)","1.2 fold enrichment (6-mer frequency, TF over GST control)","1.68 fold enrichment (6-mer frequency, TF over GST control)","1.19 fold enrichment (6-mer frequency, TF over GST control)","1.1 fold enrichment (6-mer frequency, TF over GST control)"
GGCACT,"1.24 fold enrichment (6-mer frequency, TF over GST control)","1.21 fold enrichment (6-mer frequency, TF over GST control)","1.28 fold enrichment (6-mer frequency, TF over GST control)","1.22 fold enrichment (6-mer frequency, TF over GST control)","1.22 fold enrichment (6-mer frequency, TF over GST control)","1.33 fold enrichment (6-mer frequency, TF over GST control)","1.35 fold enrichment (6-mer frequency, TF over GST control)","1.35 fold enrichment (6-mer frequency, TF over GST control)","1.27 fold enrichment (6-mer frequency, TF over GST control)"
TATAAG,"1.15 fold enrichment (6-mer frequency, TF over GST control)","1.23 fold enrichment (6-mer frequency, TF over GST control)","1.16 fold enrichment (6-mer frequency, TF over GST control)","1.12 fold enrichment (6-mer frequency, TF over GST control)","1.17 fold enrichment (6-mer frequency, TF over GST control)","1.1 fold enrichment (6-mer frequency, TF over GST control)","1.13 fold enrichment (6-mer frequency, TF over GST control)","1.12 fold enrichment (6-mer frequency, TF over GST control)","1.24 fold enrichment (6-mer frequency, TF over GST control)"
GTGCTA,"1.11 fold enrichment (6-mer frequency, TF over GST control)","1.09 fold enrichment (6-mer frequency, TF over GST control)","1.04 fold enrichment (6-mer frequency, TF over GST control)","1.09 fold enrichment (6-mer frequency, TF over GST control)","1.12 fold enrichment (6-mer frequency, TF over GST control)","1.03 fold enrichment (6-mer frequency, TF over GST control)","1.25 fold enrichment (6-mer frequency, TF over GST control)","1.1 fold enrichment (6-mer frequency, TF over GST control)","1.14 fold enrichment (6-mer frequency, TF over GST control)"
TATACC,"1.29 fold enrichment (6-mer frequency, TF over GST control)","1.31 fold enrichment (6-mer frequency, TF over GST control)","1.18 fold enrichment (6-mer frequency, TF over GST control)","1.2 fold enrichment (6-mer frequency, TF over GST control)","1.18 fold enrichment (6-mer frequency, TF over GST control)","1.21 fold enrichment (6-mer frequency, TF over GST control)","1.05 fold enrichment (6-mer frequency, TF over GST control)","1.27 fold enrichment (6-mer frequency, TF over GST control)","1.16 fold enrichment (6-mer frequency, TF over GST control)"
